BAZ2B inh = qHTS Assay for Inhibitors of BAZ2B | AlphaScreen BAZ2B-H3K14Ac peptide displacement | Potency, µM (series often up to 114 µM), usual class: inhibitors | hit rate 4.4% among 360,000 | AID 504333, 2011; further: nearly all actives have a fitted effect of over 60% in size
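BAZ2B (50 nM) with biotin-H3(5-23)K14Ac peptide (50 nM) in PBS pH 7.4, 0.01% Tween-20, preformed 30 min, then compound 30 min at room temperature; top concentration 110uM. AlphaScreen streptavidin donor/nickel chelate acceptor beads (10 ug/mL final), 20 min dark, signal read.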
G9a block = qHTS Assay for Inhibitors of Histone Lysine Methyltransferase G9a; Potency, µM (top dose mostly 102 µM), hits mostly inhibitors; G9a H3K9 monomethylation, AlphaScreen, 2 h; hit rate 8.8% among 350,000; further: nearly all actives have a fitted effect of over 75% in size
Target sequence (Q96KQ7 913-1193 limits assumed): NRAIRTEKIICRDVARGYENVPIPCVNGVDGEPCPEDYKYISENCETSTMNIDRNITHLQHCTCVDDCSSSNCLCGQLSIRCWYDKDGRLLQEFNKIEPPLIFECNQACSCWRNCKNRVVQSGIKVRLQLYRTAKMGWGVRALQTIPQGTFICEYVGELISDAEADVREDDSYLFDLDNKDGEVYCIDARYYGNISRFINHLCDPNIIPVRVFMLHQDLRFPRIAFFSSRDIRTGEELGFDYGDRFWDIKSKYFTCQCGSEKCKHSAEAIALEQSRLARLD
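G9a (20 nM) was preincubated 15 min with compound, then reacted 2 h at room temperature with 500 nM biotin-H3K9 peptide and 20 µM SAM. Monomethyl-H3K9 detected by AlphaScreen using anti-H3K9me1 antibody.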
HP1b chromo inh = HTS for Inhibitors of HP1-beta Chromodomain Interactions with Methylated Histone Tails | Chromobox protein homolog 1 (Homo sapiens), P83916 | AlphaScreen HP1-beta / biotin-H3K9me3 peptide binding | Potency, µM (series often up to 114 µM), usual class: inhibitors | hit rate 0.56% among 390,000 | AID 540317, 2011; further: nearly all actives have a fitted effect of over 70% in size
Target sequence (P83916 whole entry, looked up): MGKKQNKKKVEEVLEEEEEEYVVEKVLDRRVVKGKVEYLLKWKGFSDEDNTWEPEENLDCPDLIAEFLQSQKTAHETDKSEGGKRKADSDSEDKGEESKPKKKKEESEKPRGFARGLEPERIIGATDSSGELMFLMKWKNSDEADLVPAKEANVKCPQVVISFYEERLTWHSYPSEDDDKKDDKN
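AlphaScreen: HP1-beta (50 nM) preformed 30 min with biotin-H3(1-18)K9me3 peptide (50 nM) in PBS pH 7.4, 0.01% Tween-20. Compound added for 30 min at RT, then streptavidin donor/nickel chelate acceptor beads (10 ug/mL) for 30 min.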
JMJD2A Tudor = qHTS Assay for Inhibitors of JMJD2A-Tudor Domain. Lysine-specific demethylase 4A (Homo sapiens), O75164. AlphaScreen JMJD2A-Tudor / H3K4me3 peptide binding. Potency, µM (series often up to 114 µM), usual class: inhibitors. hit rate 4.4% among 390,000. AID 504339, 2011; further: nearly all actives have a fitted effect of over 50% in size
L3MBTL1 block = qHTS Assay for the Inhibitors of L3MBTL1. Lethal(3)malignant brain tumor-like protein 1 (Homo sapiens), Q9Y468. AlphaScreen L3MBTL1–H3K9me1 peptide binding. Potency, µM (series often up to 57.1 µM), most hits filed as inhibitors. hit rate 0.66% among 230,000. AID 485360, 2010; further: nearly all actives have a fitted effect of over 60% in size
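L3MBTL1 (50 nM) pre-complexed 30 min with biotinylated H3(1-15)K9me1 peptide (75 nM), then compounds added for 30 min at room temperature; AlphaScreen streptavidin donor/nickel chelate acceptor beads (10 ug/mL final) read after 30 min dark incubation.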
Of the large screens only hits and unclear results are named; the others gave an inactive call; ! = repeats disagree. Sampled rows, rich in hits. Any-hit rate of the full collection: about 11%. The call rests on the fitted dose curve; in most records, active means well fitted inhibition curve with a large enough effect; inconclusive means small, poorly fitted or top-dose-only effect; inactive means no such curve, though single readings can be large or run the other way.

CCN(Cc1ccccc1)C(=O)Cn1c(=O)n(-c2cccc(C)c2)c(=O)c2c1c1cc(C)ccc1n2C	none (no result: L3MBTL1 block)
CN=c1scc(-c2ccc([N+](=O)[O-])cc2)n1/N=C/c1ccco1	BAZ2B inh inconclusive, G9a block 50µM (no result: L3MBTL1 block)
Cc1ccc(C2=NN(C(=O)CSc3nc4ncc(Cl)cc4[nH]3)C(c3ccco3)C2)cc1 (stereo unspecified)	G9a block 22.4µM, L3MBTL1 block inconclusive (no result: BAZ2B inh)
COc1cc(C(=S)N2CCCC2)ccc1OCc1ccccc1	BAZ2B inh inconclusive (no result: G9a block)
Cc1c(Cl)cccc1NS(=O)(=O)c1cc2c(cc1Cl)CCC(=O)N2	none (no result: BAZ2B inh, G9a block, HP1b chromo inh, L3MBTL1 block)
CC(C)(C)NCc1cc(Cl)ccc1OCc1cccs1	G9a block inconclusive
O=C(/C=C\C=C/c1ccc2c(c1)OCO2)N1CCCCC1	none (no result: BAZ2B inh, HP1b chromo inh, JMJD2A Tudor, L3MBTL1 block)
COc1cc2c(=O)c(C(=O)c3ccc(C)c(C)c3)cn(Cc3ccccc3F)c2cc1OC	none (no result: L3MBTL1 block)
O=C(NN=C1c2ccccc2-c2ccccc21)c1ccccc1Br	none
O=C(O)COc1ccccc1/C=C1\SC(=O)N(Cc2ccc(F)cc2)C1=O	none
Cc1ccc(C(=O)NCCn2cc(SCC(=O)Nc3cc(C)on3)c3ccccc32)cc1	none (no result: L3MBTL1 block)
COc1ccc(NC(=O)CSc2nnc(-c3ccco3)n2C)cc1	none (no result: L3MBTL1 block)
COc1cccc(C(=O)N2CCC(N3CC(C)OC(C)C3)CC2)c1 (stereo unspecified)	BAZ2B inh 50.1µM, G9a block 2.82µM, HP1b chromo inh inconclusive, JMJD2A Tudor 6.31µM
N=C1/C(=C/c2coc3ccccc3c2=O)C(=O)N=C2SC(c3ccco3)=NN12	BAZ2B inh 71µM, JMJD2A Tudor inconclusive, L3MBTL1 block inconclusive (no result: G9a block)
CCCC(C(=O)Nc1ccc(S(=O)(=O)N2CCOCC2)cc1)c1ccccc1 (stereo unspecified)	none
CCN(Cc1ccccc1)Cc1c(O)ccc2c(=O)c(-c3ccccc3Cl)c(C(F)(F)F)oc12	none (no result: L3MBTL1 block)
NC(=S)C1COc2ccccc2O1 (stereo unspecified)	G9a block 45µM
Cc1cc(C)cc(-n2ccnc2SCC(=O)c2c(N)n(C3CC3)c(=O)[nH]c2=O)c1	G9a block 2.5µM
COC(=O)c1nn2c(C(F)(F)F)cc(-c3ccc(Br)o3)nc2c1Br	G9a block 44.7µM
Cc1c(C)c2c(c(C)c1OC(=O)c1cccnc1)CC[C@@](C)(CCC[C@H](C)CCC[C@H](C)CCCC(C)C)O2	none (no result: BAZ2B inh, HP1b chromo inh, JMJD2A Tudor, L3MBTL1 block)
Cc1ccc(OCC(=O)NNC(=S)NC(=O)C2CC2)c(C)c1	G9a block 10µM (no result: HP1b chromo inh, JMJD2A Tudor, L3MBTL1 block)
CCSC1=C(C#N)C2(CCCC2)C(C#N)=C(N)N1	G9a block 20µM, JMJD2A Tudor inconclusive
Cc1nn(CC(=O)NC2CCCCC2)c(=O)c2cc3cc(F)ccc3n12	none (no result: L3MBTL1 block)
CC/C(=N/Nc1ccc(Cl)cc1)c1cnnc(SC)n1	G9a block 5.6µM, JMJD2A Tudor inconclusive
N#Cc1ccc(OCC(=O)NNC(=S)NC(=O)C2CC2)cc1	JMJD2A Tudor 28µM (no result: BAZ2B inh, G9a block)
O=C(NCc1ccccc1)C12CN(Cc3ccccc3)CC1C(c1cccc([N+](=O)[O-])c1)=NO2 (stereo unspecified)	BAZ2B inh inconclusive, G9a block 8.9µM
CCc1ccc(C(=O)NNc2ccccc2F)cc1	none (no result: G9a block)
COc1ccc(C2=CC(c3ccc(F)cc3)n3nnnc3N2)cc1 (stereo unspecified)	none
CCCn1cc(SCC(=O)Nc2cc(C)on2)c2ccccc21	none (no result: L3MBTL1 block)
CC(=O)N1c2ccc(S(=O)(=O)NCCC(=O)Nc3ccc(Br)c(C)c3)cc2CC1C (stereo unspecified)	none (no result: L3MBTL1 block)
CC(C)CCCCCCNC(=S)Nc1ccc(S(=O)(=O)N2CCOCC2)cc1	G9a block 0.89µM

Assay outcomes: PubChem BioAssay, National Center for Advancing Translational Sciences (NCATS)
